This note sets out measurements from ChEMBL document CHEMBL1157539, “Thousands of chemical starting points for antimalarial lead identification” (Nature, 2010).

One assay relates to Plasmodium falciparum. Briefly: GSK_TCMDC: Inhibition of Plasmodium falciparum Dd2 in whole red blood cells, using parasite LDH activity as an index of growth. Test compounds present at 2uM. Format: functional.
`CN1CCCN(Cc2ccc(-c3ccc(NS(=O)(=O)c4cccc5cccnc45)cc3)cc2)CC1.O=C(O)C(F)(F)F`: the Inhibition was found to be 85%.
Still for that read-out and setting: the result for `O=C(Nc1ccc(Cl)cc1)c1ccc(CN2CCCN(Cc3ccsc3)CC2)cc1.O=C(O)C(F)(F)F` reads 1%; that for `Cc1cc(C(=O)Nc2ccc3c(c2)CCN3C2CCN(Cc3cccc(F)c3F)C2)no1` (configuration not stated), 94%.
In the case of `CCCCCCc1cc2cc(-c3nc(-c4ccc(OC)cc4)cs3)c(=O)oc2cc1O`, the Inhibition was determined as 93%.
On the same count and under the same terms, the value for `CN(C)CC(O)C(c1ccccc1)c1cccc(Br)c1.Cl` (configuration not stated) was 9%; that for `CC(C)c1nc2c(N)nc(N)nc2nc1N` was 0%; that for `Cc1cc2nc(N/C(N)=N/C(=O)NC3CCCCC3)nc(C)c2cc1C` was 98%.

The test system of a further assay is HepG2. Put plainly: GSK_TCMDC: Percent inhibition of human HepG2 cell line. Test compounds present at 10uM. The class given is functional.
`CCn1c(C(C)C)cc2c3c(N)nc(N)nc3ccc21` displayed an Inhibition of 67%.
Regarding `CCCCCCn1c(Sc2ccc(C#N)c([N+](=O)[O-])c2)nnc1-c1ccc(Cl)cc1`, the Inhibition is on record as 23%.
For `O=C(Nc1cccc([N+](=O)[O-])c1)Nc1ccc(Cl)c(C(F)(F)F)c1`, the Inhibition is 15%.
Take `CC(Sc1nnc(-c2cccs2)[nH]1)C(=O)c1c[nH]c2ccccc12` (configuration not stated): the Inhibition stood at 0%.
In turn, `O=C(Nc1ccc(-c2ccccc2)cc1)Nc1cccc(Cn2nc(Cl)c(N3CCCNCC3)cc2=O)c1.O=C(O)C(F)(F)F` came in with an Inhibition of 13%.
The same measure, in the same setting: the result for `Cc1cccc(-c2nc3cc(NC(=O)c4ccc([N+](=O)[O-])o4)ccc3o2)c1` reads 8%; that for `CCNc1cc(C(=O)N[C@@H](Cc2cccc(F)c2)[C@H](O)CNC(C)CCCC(C)C)cc(N2CCCCS2(=O)=O)c1.Cl` (some centres not stated), 0%.
`CNCCCn1c(N(C)C)nc2cc(-n3cnc4cc(-c5ccc(Cl)cc5)sc4c3=O)ccc21.O=C(O)C(F)(F)F` gave an Inhibition of 39%.
Same read-out and setting: the value for `COc1ccc2ccccc2c1CCCCN1CCN(CC(c2ccc(F)cc2)N2CCC2)CC1.O=C(O)C(F)(F)F` (configuration not stated) was 51%; that for `Cc1cccc2nc(-c3cccc(-c4ccc(CNCc5ccccc5)cc4)c3)[nH]c12.O=C(O)C(F)(F)F` was 33%.
The same measure, in the same setting: the result for `COc1cc(C)nc2ccc(NC(=O)COCC(=O)Nc3ccc4nc(C)cc(OC)c4c3)cc12` reads 67%.
On the same count and under the same terms, the result for `Cc1cccc2nc(-c3cccc(-c4ccc(CN5CCCC5CN)cc4)c3)[nH]c12.O=C(O)C(F)(F)F` (configuration not stated) reads 19%; that for `COc1cc(SC)c(Br)cc1-c1nc2ccncc2[nH]1`, 5%.
In the case of `Fc1ccc2[nH]c3c(NCCN4CCCCC4)ncnc3c2c1`, the Inhibition worked out at 24%.
`Cl.N#Cc1cccc(-c2cccc(C(=O)NC3CCC(CCN4CCc5ccc(C#N)cc5CC4)CC3)c2)c1` (configuration not stated) had an Inhibition of 31%.
In turn, `Cc1cccc2nc(-c3ccc(-c4ccc(NC(=O)Nc5ccsc5)cc4)s3)[nH]c12` registered an Inhibition of 74%.
Same read-out and setting: the value for `C=Cc1cc(NC(=O)N2CCc3cc(OC)c(C(F)(F)F)cc32)cc(-c2cccnc2)c1` was 7%.
As for `COc1ccc2ncc(F)c([C@H](O)CN3CCC(NCc4ccc5c(c4)OCCO5)CC3)c2c1.Cl`, the Inhibition is given as 1%.
`O=C(Nc1ccc(N2CCN(Cc3cccc(F)c3)CC2)cc1)c1cccs1.O=C(O)C(F)(F)F` showed an Inhibition of 0%.
Same read-out and setting: the value for `COc1cc2nc(N3CCC(CNC(=O)/C=C/c4ccccc4F)CC3)nc(N)c2cc1OC.Cl` was 0%; that for `Brc1ccc(Nc2ccnc3cc(-c4nccs4)ccc23)cc1Oc1ccnc2cc(-c3nccs3)ccc12` was 15%.
Same read-out and setting: the value for `COc1ccc(NC(=O)c2c(NC(=O)c3cccs3)sc3c2CCCC3)cc1` was 4%; that for `COc1ccc2nccc([C@@H](O)CN3CCC(NC(=O)/C=C/c4cccc(-c5ccccc5)c4)CC3)c2c1` was 12%; that for `COc1cc2c(cc1CCNCCCCNCCc1cc3c(cc1OC)CCCC3)CCCC2.CS(=O)(=O)O` was 100%.
`CCCNc1nc(Nc2ccccc2C)nc2ccccc12`: the Inhibition is on record as 13%.
On to `O=C(Cc1cccc(Cl)c1)Nc1cccc(-c2c[nH]c3nc(Nc4ccccc4)ncc23)c1.O=C(O)C(F)(F)F`, for which the Inhibition was 5%.
`CCC(C)OC(=O)C1=C(C)NC2=C(C(=O)CC(c3ccc(OC)c(OC)c3)C2)C1c1ccc(C)o1` (configuration not stated) registered an Inhibition of 6%.
On the same count and under the same terms, the value for `NCc1cccc(-c2ccc3ccnc(N)c3c2)c1` was 7%; that for `Cc1noc(-c2ccccc2)c1NC(=O)N1CCN(CCCCCCNC(=O)/C=C/c2ccc(Cl)c(Cl)c2)CC1` was 6%.
`COc1ccccc1C1CCN(C2CCC(NC(=O)c3ccc4[nH]c(-c5ccc(C)cc5)nc4c3)CC2)CC1` (configuration not stated) registered an Inhibition of 100%.
As to `Cc1nc2c(Nc3nc(-c4ccncc4)cs3)ncnc2n1-c1ccccc1Cl`, the Inhibition worked out at 14%.
Compound `CCN(CC)CCN(Cc1ccc(-c2ccc(C(F)(F)F)s2)cc1)C(=O)Cn1c(CCc2cccc(F)c2F)nc(=O)c2ccccc21.O=C(O)C(O)C(O)C(=O)O` had an Inhibition of 43%.
`CN(C)S(=O)(=O)c1ccc(N2C(=O)C3C(C2=O)C2(c4ccccc4)C(=O)C3(c3ccccc3)C(c3ccccc3)=C2c2ccccc2)cc1` (configuration not stated): the Inhibition is on record as 0%.
Still for that read-out and setting: the result for `CN1CCCN(Cc2ccc(-c3ccc(NS(=O)(=O)c4cccc5cccnc45)cc3)cc2)CC1.O=C(O)C(F)(F)F` reads 35%; that for `O=C(Nc1ccc(Cl)cc1)c1ccc(CN2CCCN(Cc3ccsc3)CC2)cc1.O=C(O)C(F)(F)F`, 48%; that for `Cc1cc(C(=O)Nc2ccc3c(c2)CCN3C2CCN(Cc3cccc(F)c3F)C2)no1` (configuration not stated), 0%.
The compound `CCCCCCc1cc2cc(-c3nc(-c4ccc(OC)cc4)cs3)c(=O)oc2cc1O` registered an Inhibition of 45%.
`CN(C)CC(O)C(c1ccccc1)c1cccc(Br)c1.Cl` (configuration not stated): the Inhibition was determined as 22%.
Same read-out and setting: the value for `CC(C)c1nc2c(N)nc(N)nc2nc1N` was 64%; that for `Cc1cc2nc(N/C(N)=N/C(=O)NC3CCCCC3)nc(C)c2cc1C` was 20%.

Broadly, the Inhibition is how much of the control response was suppressed. A low value points to a response near the control.
